Source: PubChem BioAssay (Tox21)
Inconclusive results are not listed. Active and inactive are the calls of the source. Unless noted, calls come from the whole dose curve.

What was measured:
[1] = qHTS assay to identify small molecule antagonists of the peroxisome proliferator-activated receptor delta (PPARd) signaling pathway - cell viability counter screen (AID 743213; active = well fitted curve in the direction sought with a large enough effect in the repeat runs; an effect the other way counts as inactive or inconclusive; note: % is set by controls: 0 for no effect and ±100 for the full control effect; nearly all actives have a fitted effect of over 50% in size)
Procedure, shortened: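 PPARd-bla HEK293H cells were treated with compounds plus agonist L165041 (300 nM final) for 17 h at 37 C. Viability was then read in the same wells by CellTiter-Glo luminescence after 30 min at room temperature.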

[2] = biological target: Peroxisome proliferator-activated receptor delta (Homo sapiens) (UniProt Q03181); experiment: qHTS assay to identify small molecule antagonists of the peroxisome proliferator-activated receptor delta (PPARd) signaling pathway (AID 743215; active = well fitted inhibition curve with a large enough effect in the signal ratio in the repeat runs, not every such curve was filed as active; the % refers to the signal ratio;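 note: cells stimulated with agonist L165041 at 300 nM final during compound exposure; series mostly up to about 62 µM; % is set by controls: 0 for no effect and ±100 for the full control effect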)
Chain of Peroxisome proliferator-activated receptor delta (Homo sapiens) (Q03181 whole entry, looked up): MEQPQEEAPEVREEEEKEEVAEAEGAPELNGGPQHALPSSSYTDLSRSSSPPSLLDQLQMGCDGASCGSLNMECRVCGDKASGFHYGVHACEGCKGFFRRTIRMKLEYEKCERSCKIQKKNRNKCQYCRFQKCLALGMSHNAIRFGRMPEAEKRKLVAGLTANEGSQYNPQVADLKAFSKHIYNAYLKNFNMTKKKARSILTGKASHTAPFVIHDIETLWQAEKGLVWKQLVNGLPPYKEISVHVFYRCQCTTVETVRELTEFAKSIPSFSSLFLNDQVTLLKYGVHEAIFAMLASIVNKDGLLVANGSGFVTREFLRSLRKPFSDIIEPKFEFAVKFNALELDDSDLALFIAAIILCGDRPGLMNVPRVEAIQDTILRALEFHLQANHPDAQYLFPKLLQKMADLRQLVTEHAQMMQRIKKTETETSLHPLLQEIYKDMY
Procedure, shortened: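 Read-out is beta-lactamase FRET fluorescence, measured 2 h after substrate addition at room temperature. Beforehand, UAS-bla HEK293H cells carrying the PPARd reporter were exposed to compounds with L165041 at 300 nM final for 17 h at 37 C.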

[3] = biological target: Bile acid receptor (Homo sapiens) (UniProt Q96RI1); experiment: qHTS assay to identify small molecule antagonists of the farnesoid-X-receptor (FXR) signaling pathway (AID 743217; active = well fitted inhibition curve with a large enough effect in the signal ratio in the repeat runs, not every such curve was filed as active; the % refers to the signal ratio; note: % is set by controls: 0 for no effect and ±100 for the full control effect)
Chain of Bile acid receptor (Homo sapiens) (Q96RI1 whole entry, looked up): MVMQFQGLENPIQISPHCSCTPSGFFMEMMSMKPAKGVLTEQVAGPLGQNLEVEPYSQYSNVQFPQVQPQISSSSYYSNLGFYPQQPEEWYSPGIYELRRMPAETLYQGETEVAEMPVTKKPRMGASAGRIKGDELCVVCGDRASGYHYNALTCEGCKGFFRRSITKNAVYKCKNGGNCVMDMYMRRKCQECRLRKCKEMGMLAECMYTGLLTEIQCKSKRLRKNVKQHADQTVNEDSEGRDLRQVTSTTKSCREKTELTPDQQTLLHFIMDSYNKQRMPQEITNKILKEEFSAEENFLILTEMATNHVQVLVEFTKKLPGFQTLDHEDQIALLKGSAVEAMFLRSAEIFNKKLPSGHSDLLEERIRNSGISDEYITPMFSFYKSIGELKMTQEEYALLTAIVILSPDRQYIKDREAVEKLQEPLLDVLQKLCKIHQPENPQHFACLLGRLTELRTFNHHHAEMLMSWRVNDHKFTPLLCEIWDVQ
Procedure, shortened: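 HEK 293T FXR-UAS-bla, 5000 cells/well; compound + CDCA 50 uM final; 16 h, 37 °C; B/G FRET substrate 2 h RT; fluorescence.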

[4] = qHTS assay to identify small molecule agonists of the farnesoid-X-receptor (FXR) signaling pathway - cell viability counter screen (AID 743218; active = well fitted curve in the direction sought with a large enough effect in the repeat runs; an effect the other way counts as inactive or inconclusive; note: % is set by controls: 0 for no effect and ±100 for the full control effect; nearly all actives have a fitted effect of over 45% in size)
Procedure, shortened: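 HEK 293T FXR-bla cells; 5 h pre-incubation, 16 h compound exposure at 37 C; LiveBLAzer substrate 2 h RT, then CellTiter-Glo 30 min RT, luminescence.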

[5] = biological target: Bile acid receptor (Homo sapiens) (UniProt Q96RI1); experiment: qHTS assay to identify small molecule agonists of the farnesoid-X-receptor (FXR) signaling pathway (AID 743220; active = well fitted activation curve with a large enough effect in the signal ratio in the repeat runs, not every such curve was filed as active; the % refers to the signal ratio; note: % is set by controls: 0 for no effect and ±100 for the full control effect)
Procedure, shortened: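 Beta-lactamase reporter under UAS control in GeneBLAzer FXR HEK 293T cells (5000/well) measured with LiveBLAzer FRET substrate after 2 h at room temperature. Compound exposure lasted 16 h at 37C.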

[6] = qHTS assay to identify small molecule antagonists of the farnesoid-X-receptor (FXR) signaling pathway - cell viability counter screen (AID 743221; active = well fitted cell-killing curve with a large enough effect in the repeat runs, not every such curve was filed as active; note: % is set by controls: 0 for no effect and ±100 for the full control effect; nearly all actives have a fitted effect of over 50% in size)
Procedure, shortened: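 FXR-UAS-bla HEK 293T cells were treated with test compounds plus chenodeoxycholic acid (50 uM final) for 16 h at 37 C. Cell viability in the same wells was then read as CellTiter-Glo luminescence after 30 min at room temperature.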

[7] = biological target: Vitamin D3 receptor (Homo sapiens) (UniProt P11473); experiment: qHTS assay to identify small molecule agonists of the vitamin D receptor (VDR) signaling pathway (AID 743222); note: % is set by controls: 0 for no effect and ±100 for the full control effect
Chain of Vitamin D3 receptor (Homo sapiens) (P11473 whole entry, looked up): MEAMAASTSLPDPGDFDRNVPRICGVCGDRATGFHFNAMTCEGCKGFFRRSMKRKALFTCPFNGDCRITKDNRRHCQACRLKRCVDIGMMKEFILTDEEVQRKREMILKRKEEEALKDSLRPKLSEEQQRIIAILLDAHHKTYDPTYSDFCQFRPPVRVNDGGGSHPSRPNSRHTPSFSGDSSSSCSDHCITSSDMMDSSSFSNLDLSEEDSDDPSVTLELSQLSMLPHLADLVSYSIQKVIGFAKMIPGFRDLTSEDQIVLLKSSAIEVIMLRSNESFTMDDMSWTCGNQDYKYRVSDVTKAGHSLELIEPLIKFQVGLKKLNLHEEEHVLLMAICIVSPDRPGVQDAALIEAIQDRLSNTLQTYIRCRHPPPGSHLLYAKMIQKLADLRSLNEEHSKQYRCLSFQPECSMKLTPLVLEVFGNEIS
Procedure, shortened: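 VDR-bla cells, 2,000/well; 4 h preincubation 37C; cpd (DMSO) 16 h; LiveBLAzer B/G substrate 2 h RT; fluorescence intensity read.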

[8] = biological target: Vitamin D3 receptor (Homo sapiens) (UniProt P11473); experiment: qHTS assay to identify small molecule antagonists of the vitamin D receptor (VDR) signaling pathway (AID 743223; active = well fitted inhibition curve with a large enough effect in the signal ratio in the repeat runs, not every such curve was filed as active; the % refers to the signal ratio; note: % is set by controls: 0 for no effect and ±100 for the full control effect)
Procedure, shortened: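 VDR-bla cells were plated, incubated 4 h at 37C, then given compound and 1alpha,25-dihydroxyvitamin D3 (3 nM final). After 16 h at 37C, LiveBLAzer B/G FRET substrate was added for 2 h at room temperature and fluorescence read.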

[9] = qHTS assay to identify small molecule agonists of the vitamin D receptor (VDR) signaling pathway - cell viability counter screen (AID 743224; active = well fitted curve in the direction sought with a large enough effect in the repeat runs; an effect the other way counts as inactive or inconclusive; note: series mostly up to about 63 µM; % is set by controls: 0 for no effect and ±100 for the full control effect; nearly all actives have a fitted effect of over 50% in size)
Procedure, shortened: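 Luminescence from CellTiter-Glo, read after 30 min at room temperature, reports viability of VDR-bla cells treated with compounds for 16 h at 37C in the wells used for the beta-lactamase FRET read.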

[10] = qHTS assay to identify small molecule agonists of the NFkB signaling pathway (AID 1159509; active = well fitted curve in the direction sought with a large enough effect in the signal ratio in the repeat runs, not every such curve was filed as active; the % refers to the signal ratio)
Procedure, shortened: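 After overnight attachment, reporter cells received test compounds, DMSO or positive controls and were incubated 5 hr at 37 C. FRET substrate was then added for 1.5 hr at room temperature before dual-emission fluorescence reading.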

[11] = qHTS assay to identify small molecule agonists of the NFkB signaling pathway - cell viability counter screen (AID 1159515); note: series mostly up to about 61 µM; % is set by controls: 0 for no effect and ±100 for the full control effect; nearly all actives have a fitted effect of over 55% in size
Procedure, shortened: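 Luminescence from CellTiter-Glo (30 min, room temperature) gives viability, measured in the same wells as the beta-lactamase reporter read. Cells were NFkB-bla ME-180, 2,000 per well, treated 5 hr with compounds.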

[12] = qHTS assay to identify small molecule agonists of the endoplasmic reticulum stress response signaling pathway (AID 1159516; active = well fitted activation curve with a large enough effect in the signal ratio in the repeat runs, not every such curve was filed as active; the % refers to the signal ratio; note: % is set by controls: 0 for no effect and ±100 for the full control effect)
Procedure, shortened: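 Read-out is beta-lactamase cleavage of a FRET substrate (405 nm excitation; 460 and 530 nm emissions) in ESRE-bla HeLa cells after a 5 hr compound exposure at 37 C. Substrate incubation ran 2 hr at room temperature.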

[13] = qHTS assay to identify small molecule agonists of the endoplasmic reticulum stress response signaling pathway - cell viability counter screen (AID 1159517);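 note: HeLa cells carrying an ER stress response element beta-lactamase reporter; series mostly up to about 61 µM; % is set by controls: 0 for no effect and ±100 for the full control effect; nearly all actives have a fitted effect of over 50% in size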
Procedure, shortened: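 Luminescence readout: CellTiter-Glo, 30 min RT, same wells as the ESRE-bla reporter read. HeLa ESRE-bla, 1,500 cells/well, o/n 37 C; cpd 5 hr 37 C/5% CO2.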

[14] = qHTS assay to identify small molecule antagonists of the retinoid-related orphan receptor gamma (ROR-gamma) signaling pathway - cell viability counter screen (AID 1159520; active = well fitted curve in the direction sought with a large enough effect in the repeat runs; an effect the other way counts as inactive or inconclusive)
Procedure, shortened: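 Tet-on ROR gamma CHO cells (1,000/well) were plated 4 hr, given compounds in DMSO for 2 hr at 37 C, then induced with 1 uM final doxycycline for 16 hr. Viability was read as ATP by CellTiter-Glo luminescence after 30 min.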

[15] = biological target: Nuclear receptor ROR-gamma (Homo sapiens) (UniProt P51449); experiment: qHTS assay to identify small molecule antagonists of the retinoid-related orphan receptor gamma (ROR-gamma) signaling pathway (AID 1159521; active = well fitted curve in the direction sought with a large enough effect in the repeat runs; an effect the other way counts as inactive or inconclusive)
Procedure, shortened: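 Tet-on RORγ CHO cells carrying a ROR response element–luciferase reporter were pretreated with compounds for 2 h, then induced with 1 uM (final) doxycycline hyclate for 16 h at 37 C. Antagonism was read as decreased ONE-Glo luminescence.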

[16] = qHTS assay to identify small molecule agonists of the AP-1 signaling pathway - cell viability counter screen (AID 1159525); note: nearly all actives have a fitted effect of over 55% in size
Procedure, shortened: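 ME-180 AP-1-bla, 2500 cells/well, Opti-MEM + 0.5% dialyzed FBS; overnight 37 °C; cpd 15-pt titration, 5 h 37 °C; CellTiter-Glo 30 min RT; luminescence read; normalised to TOAB and DMSO controls.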

[17] = qHTS assay to identify small molecule agonists of the AP-1 signaling pathway (AID 1159526); note: % is set by controls: 0 for no effect and ±100 for the full control effect
[18] = biological target: Retinoic acid receptor RXR-alpha (Homo sapiens) (UniProt P19793); experiment: qHTS assay to identify small molecule agonists of the RXR signaling pathway (AID 1159527); note: % is set by controls: 0 for no effect and ±100 for the full control effect; nearly all actives have a fitted effect of over 35% in size
Chain of Retinoic acid receptor RXR-alpha (Homo sapiens) (P19793 whole entry, looked up): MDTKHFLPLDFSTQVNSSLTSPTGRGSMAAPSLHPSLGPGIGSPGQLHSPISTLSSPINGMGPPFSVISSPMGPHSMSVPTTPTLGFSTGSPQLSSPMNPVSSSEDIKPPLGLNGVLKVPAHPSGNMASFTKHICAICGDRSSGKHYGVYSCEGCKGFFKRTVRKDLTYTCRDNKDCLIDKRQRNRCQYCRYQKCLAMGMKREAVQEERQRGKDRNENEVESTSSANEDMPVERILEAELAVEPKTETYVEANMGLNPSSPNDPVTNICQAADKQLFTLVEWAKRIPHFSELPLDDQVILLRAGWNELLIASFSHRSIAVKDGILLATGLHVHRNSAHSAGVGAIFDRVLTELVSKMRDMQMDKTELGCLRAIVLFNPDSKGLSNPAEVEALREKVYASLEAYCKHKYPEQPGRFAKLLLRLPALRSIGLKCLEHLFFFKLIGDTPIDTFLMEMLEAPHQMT
Procedure, shortened: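 GeneBLAzer RXR-alpha-UAS-bla HEK 293T cells in medium with 2% charcoal-stripped FBS, pre-incubated 5 hr at 37 C, then exposed to compounds 16 hr. Beta-lactamase reporter read by FRET substrate, 2 hr room temperature, 460/530 nm emission.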

[19] = biological target: Peroxisome proliferator-activated receptor delta (Homo sapiens) (UniProt Q03181); experiment: qHTS assay to identify small molecule agonists of the peroxisome proliferator-activated receptor delta (PPARd) signaling pathway (AID 743212); note: % is set by controls: 0 for no effect and ±100 for the full control effect
Procedure, shortened: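 GeneBLAzer PPARd UAS-bla HEK293H cells (beta-lactamase reporter under UAS control), plated and rested 5 h at 37 C, then exposed to compounds in DMSO at 37 C; LiveBLAzer B/G FRET substrate added, 2 h room temperature, fluorescence read.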

[20] = qHTS assay to identify small molecule antagonists of the vitamin D receptor (VDR) signaling pathway - cell viability counter screen (AID 743225; active = well fitted curve in the direction sought with a large enough effect in the repeat runs; an effect the other way counts as inactive or inconclusive)
Procedure, shortened: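 VDR-bla HEK 293T cells, 4 h pre-incubation at 37C, then compound plus 1-alpha,25-dihydroxyvitamin D3 (3 nM final) for 16 h. After the beta-lactamase FRET read, CellTiter-Glo was added to the same wells; luminescence after 30 min at room temperature.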

CCNc1nc(Cl)nc(NC(C)(C)C)n1
inactive: Potency [1] | Potency [2] | outcome [3] | Potency [4] | outcome [5] | Potency [6] | outcome [7] | outcome [8] | Potency [9] | outcome [10] | outcome [11] | outcome [12] | Potency [13] | Potency [14] | Potency [15] | Potency [16] | outcome [17] | Potency [18]

CC(C)NCC(O)c1ccc([N+](=O)[O-])cc1 (configuration not stated)
inactive: outcome [19] | Potency [2] | outcome [3] | Potency [4] | outcome [5] | Potency [6] | outcome [7] | outcome [8] | outcome [10] | outcome [11] | outcome [12] | Potency [13] | Potency [14] | Potency [15] | Potency [16] | outcome [17] | Potency [18]

CCCCCCCCSC(=O)Oc1cc(Cl)nnc1-c1ccccc1
inactive: outcome [19] | Potency [2] | Potency [4] | Potency [6] | outcome [7] | outcome [8] | Potency [9] | Potency [20] | outcome [10] | outcome [11] | outcome [12] | Potency [13] | Potency [14] | Potency [15] | Potency [16] | outcome [17] | Potency [18]

CN=CNc1ccc(C)cc1C
inactive: outcome [19] | Potency [1] | Potency [4] | Potency [6] | outcome [7] | outcome [8] | Potency [9] | Potency [20] | outcome [10] | outcome [11] | outcome [12] | Potency [13] | Potency [14] | Potency [15] | Potency [16] | outcome [17] | Potency [18]

C[C@@H](N)[C@@H](O)c1ccccc1
inactive: outcome [19] | Potency [4] | Potency [6] | Potency [9] | outcome [10] | outcome [11] | outcome [12] | Potency [13] | Potency [14] | Potency [15] | Potency [16] | outcome [17] | Potency [18]

C[C@H](N)C(=O)c1ccccc1
inactive: outcome [19] | Potency [2] | outcome [3] | Potency [4] | outcome [5] | Potency [6] | outcome [7] | outcome [8] | Potency [9] | Potency [20] | outcome [10] | outcome [11] | outcome [12] | Potency [13] | Potency [14] | Potency [15] | Potency [16] | outcome [17] | Potency [18]

O=c1[nH]c2ccccc2o1
inactive: outcome [19] | Potency [2] | Potency [4] | Potency [6] | outcome [7] | Potency [9] | Potency [20] | outcome [10] | outcome [11] | outcome [12] | Potency [13] | Potency [14] | Potency [15] | Potency [16] | outcome [17] | Potency [18]

N=C(N)[Se]
inactive: outcome [19] | Potency [2] | Potency [4] | Potency [6] | outcome [7] | outcome [8] | Potency [9] | Potency [20] | outcome [10] | outcome [11] | outcome [12] | Potency [13] | Potency [14] | Potency [15] | Potency [16] | outcome [17] | Potency [18]

CC(Cc1ccccc1)NCCn1cnc2c1c(=O)n(C)c(=O)n2C (configuration not stated)
inactive: outcome [19] | Potency [1] | Potency [4] | Potency [6] | outcome [7] | outcome [8] | Potency [9] | Potency [20] | outcome [10] | outcome [11] | outcome [12] | Potency [13] | Potency [14] | Potency [15] | Potency [16] | outcome [17] | Potency [18]

Oc1ccc(Cc2ccc(O)cc2)cc1
inactive: outcome [19] | Potency [2] | Potency [4] | Potency [6] | Potency [9] | Potency [20] | outcome [10] | outcome [11] | outcome [12] | Potency [13] | Potency [14] | Potency [15] | Potency [16] | outcome [17] | Potency [18]

CN1COCN(Cc2cnc(Cl)s2)/C1=N\[N+](=O)[O-]
inactive: outcome [19] | Potency [2] | outcome [3] | Potency [4] | outcome [5] | Potency [6] | outcome [7] | outcome [8] | Potency [9] | Potency [20] | outcome [10] | outcome [11] | outcome [12] | Potency [13] | Potency [14] | Potency [15] | Potency [16] | outcome [17] | Potency [18]

Clc1cc2c(cc1Cl)Oc1cc(Cl)c(Cl)cc1O2
inactive: activation [19] 7.23% [at 0.275 µM] | ratio activity, negative = inhibition [2] -14.9% [at 0.278 µM] | activity change, negative = inhibition [3] -0.544% [at 0.275 µM] | viability change, negative = cytotoxic [4] -3.37% [at 0.275 µM] | activity change, negative = cytotoxicity [6] -5.6% [at 0.275 µM] | activation [7] 3.98% [at 0.275 µM] | activity change, negative = inhibition [8] -1.31% [at 0.281 µM] | activity change, negative = cytotoxicity [9] -0.698% [at 0.275 µM] | viability change, negative = cytotoxic [20] 2.97% [at 0.281 µM] | activation [10] -0.0516% [at 0.281 µM] | activity, negative = cytotoxic [11] -0.991% [at 0.281 µM] | activation [12] -5.12% [at 0.281 µM] | activity change, negative = cytotoxicity [13] -1.54% [at 0.281 µM] | activity, negative = cytotoxicity [14] 0.49% [at 0.349 µM] | activity change, negative = inhibition [15] 16.4% [at 0.35 µM] | viability change, negative = cytotoxic [16] -6.16% [at 0.29 µM] | activation [17] 0.434% [at 0.29 µM] | activation [18] 5.21% [at 0.29 µM]

CC(=O)OCC1=C(C(=O)O)N2C(=O)[C@@H](N)[C@H]2SC1
inactive: outcome [19] | Potency [2] | outcome [3] | Potency [4] | outcome [5] | Potency [6] | outcome [7] | outcome [8] | Potency [9] | Potency [20] | outcome [10] | outcome [11] | outcome [12] | Potency [13] | activity, negative = cytotoxicity [14] 5.7% [at 19 µM] | activity change, negative = inhibition [15] 30.2% [at 19 µM] | viability change, negative = cytotoxic [16] -1.2% [at 15.8 µM] | activation [17] 4.04% [at 15.8 µM] | activation [18] -0.797% [at 15.8 µM]

CCCCCCC1CCOC1=O (configuration not stated)
inactive: Potency [1] | Potency [4] | Potency [6] | outcome [7] | Potency [9] | Potency [20] | outcome [10] | outcome [11] | outcome [12] | Potency [13] | Potency [14] | Potency [15] | Potency [16] | outcome [17] | Potency [18]
